# FXN GAA850 act: activators of GAA850 frataxin (FXN) promoter. HEK293 lucGAA850 FXN promoter luciferase reporter, 24 h; percent of 10 µM SAHA response. activation, % at 6 µM. actives 0.56% (n = 360,000);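 active means activation above the average of all compounds screened plus 3 SD, cutoff fixed separately per campaign, cut at about 7.5% in these data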;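 further: 0% = DMSO wells and 100% = 10 µM SAHA wells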
# SMARCA2 activ: SMARCA2 function activation, primary screen; activation, % at 9.1 µM; actives 1% (n = 370,000); MG213 cells, MMTV-luciferase reporter, dexamethasone, overnight; in the data active means activation above about 7.8%;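 further: 0% = vehicle wells and 100% = reference activator wells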
# proKLK7 act: activators of human kallikrein-7 zymogen; P49862; purified proKLK7, EDANS-DABCYL substrate fluorescence; 100% is mature enzyme control, 0% vehicle; activation, % at 7 µM; actives 0.9% (n = 370,000);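 active means activation above the mean of all tested compounds plus 3 SD, computed per campaign excluding outliers beyond control limits, cut at about 13% in these data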
# FAS-TE inh: inhibitors of human fatty acid synthase thioesterase domain | P49327 | recombinant FAS-TE, OMFH fluorogenic substrate, fluorescence endpoint | inhibition, % at 15 µM | actives 0.67% (n = 360,000) | AID 602261;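 active means compounds whose normalised, plate-corrected inhibition of enzyme fluorescence in the single-dose primary screen is 50% or more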;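 further: 0% = DMSO with enzyme and 100% = substrate without enzyme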
# Starred values were filed as active, the others as inactive; / = not tested or not shown. Rows were chosen to be rich in hits. Some 2.9% of all compounds tested hit in one or more screens of this group.
SMILES,FXN GAA850 act,SMARCA2 activ,proKLK7 act,FAS-TE inh
CC(C)OCCCn1c(-c2ccco2)nc2nc3ccccc3nc21,-1,7.9*,4,-2
Clc1ccc(SCc2cc(N3CCOCC3)nc(-c3ccccn3)n2)cc1,-5,-3,0,5
O=C(/C=C/c1cccc(F)c1)OCC(=O)c1ccc[nH]1,3,7.9*,1,-2
c1ccc(CN2CCN(Cc3nnc(-c4ccccc4)o3)CC2)cc1,3,7.9*,0,-1
O=C(COC(=O)C1=COCCO1)Nc1ccc([N+](=O)[O-])cc1C(F)(F)F,1,-2,0,-4
CCN1c2ccccc2-c2nc3ccccc3n2C1c1ccncc1 (stereo unspecified),-2,0,2,-3
COc1cccc2c(=O)c(C(=O)NCCc3ccccc3)c[nH]c12,7,5,-1,-1
COc1ccc(NC(=O)c2ccc(-c3ccccc3C(F)(F)F)o2)cc1,0,7.9*,-1,35
Cc1c(C(=O)OCc2nnc(-c3ccccc3)o2)oc2ccccc12,0,-1,0,45
CC(=O)c1sc(-c2ccc(F)cc2F)nc1C,0,-3,0,2
Cc1cc(NS(=O)(=O)c2ccc(NC(=O)CSc3nnc(SCc4ccc(Cl)cc4)s3)cc2)nc(C)n1,/,-8,0,/
Cc1[nH]c2ccccc2c1SCCN,-1,6,1,-4
C/C(=N\NC(=O)c1ccc(C)cc1C)c1ccc2c(c1)Nc1ccccc1S2,0,11*,0,4
CSc1ccc(/C=N/Nc2cccc(C(=O)O)c2)cc1,9.1*,/,/,2
Cc1ccc(C)c(C(=O)COC(=O)c2cc([N+](=O)[O-])ccc2N2CCOCC2)c1,0,-1,0,46
COc1ccc(C(=O)Nn2cc3c(c2-c2ccccc2)c(=O)n(C)c(=O)n3C)cc1,1,-1,0,-2
C[C@H]1c2cccc(O)c2C(O)=C2C(=O)[C@]3(O)C(O)=C(C(N)=O)C(=O)[C@@H](N(C)C)[C@@H]3[C@@H](O)[C@@H]21,19*,/,/,0
O=C(c1ccc(Br)o1)N1CCN(c2ccc(F)cc2)CC1,2,-8,0,-4
CC(Sc1nc2ccccc2c(=O)n1C)C(=O)Nc1ccc2c(c1)OCCO2 (stereo unspecified),2,-2,0,11
CSC(=NC#N)N1CCN(c2ccccc2)CC1,-2,-2,0,-8
Oc1ccc(Br)cc1-c1nc2cnccn2c1NC1CCCC1,-3,-2,49*,6
O=C1OCCN1C(=O)[C@H]1[C@H](c2ccc([N+](=O)[O-])cc2)C(c2cccc(Cl)c2)=NN1c1ccccc1,0,-1,-1,89*
Cc1ccc(-c2nc(=S)c3c(n2Cc2ccco2)CCCC3)cc1,2,-2,0,21
CCOC(=O)C1CCN(C2=NC(=O)/C(=C/c3ccc(Cl)cc3)S2)CC1,0,-3,0,7
CCOC(=O)N1CCC(N2C(=O)c3ccccc3C2=O)CC1,4,-3,0,-6
SMILES,FXN GAA850 act,SMARCA2 activ,proKLK7 act,FAS-TE inh
O=Cc1cccn1-c1cccnc1,0,7.9*,-1,-7
COc1cccc(NC(=O)c2sc3nc(N4CCOCC4)c4c(c3c2N)CCCC4)c1,5,4,-2,26
CCc1nnc(NS(=O)(=O)c2ccc(N/C=C\C(=O)c3cccc(OC)c3)cc2)s1,3,7.9*,1,4
Cc1ccc(S(=O)(=O)/N=C(/NC(=S)Nc2ccccc2)c2ccccc2)cc1,3,2,0,2
CC1(C)CC(=O)C=C(c2ccc(COC(=O)/C=C/c3ccccc3)cc2)C1=O,0,-2,0,28
CCCCn1c(N)c(N(CCOC)C(=O)COC(=O)COc2ccc(CC)cc2)c(=O)[nH]c1=O,1,1,0,-6
CCCCCCCCCCCCN1[C@@H](CC(=O)O)c2cc(C(F)(F)F)ccc2S1(=O)=O,2,1,0,58*
CC(C)(C)C1=CC(=O)C(=O)C(C(C)(C)C)=C1,11*,/,/,3
COCCCN1C(=O)[C@H](CC(=O)NCCCN2CCCC2=O)[C@]2(C(=O)OC)CCCCC=C12,/,3,1,/
O=C(COc1ccccc1)Nc1nc2ccccc2[nH]1,3,7.8*,0,-12
Cc1ccc2nc(SCc3ccc([N+](=O)[O-])cc3)[nH]c2c1,0,-2,0,58*
CC(=O)C[C@H]1c2ccccc2S(=O)(=O)N1C1CCCC1,0,0,0,-13
O=S(=O)(NCC1CCCO1)c1ccc(Cl)c2ccccc12 (stereo unspecified),1,-2,0,0
Oc1ccc(N=C/C=C/c2cccc(Br)c2)cc1-c1nc2ccccc2s1,14*,/,/,20
COc1ccc(CNc2nc(NCc3ccc(OC)c(OC)c3)n(C(=O)c3cccs3)n2)cc1OC,-4,0,199*,30
CCc1nnc(NS(=O)(=O)c2ccc(N/C=C/C(=O)c3ccc(C)cc3)cc2)s1,0,7,0,-5
O=C(Nc1nc2ccccc2s1)c1cccc(S(=O)(=O)N2CCc3ccccc32)c1,2,-4,0,36
COc1ccc(N2C(N)=C(C#N)C(c3cccnc3)C3=C2CC(C)(C)CC3=O)cc1 (stereo unspecified),1,0,0,-6
O[C@@H]1C[C@H](c2ccc(Cl)cc2)N(CC2CCCCC2)C[C@H]1n1cc(C2CC2)nn1,1,7.9*,0,3
Cc1cccc(OCC(=O)Nc2nnc(S(=O)(=O)N3CCC(C)CC3)s2)c1,0,-1,1,-1
Cc1ccccc1Nc1c(-c2ccccn2)nc2c(C)cccn12,2,0,0,10
CCn1cc(C(=O)N2CCN(c3ccccn3)CC2)c2cc(OC)c(OC)cc2c1=O,-3,8.4*,0,-4
COc1cc2c(cc1OC)-c1cc(Nc3ccc(N(C)C)cc3)nc(=O)n1CC2,6,7.8*,8,2
CCOc1ccc(C(=O)NNC2CC(=O)N(Cc3ccc(Cl)cc3)C2=O)cc1OC (stereo unspecified),1,1,0,5
COc1ccc(S(=O)(=O)Nc2ccccc2SC)cc1C,1,-3,1,2
CNc1nnc(-c2ccc(N(C)C)cc2)s1,-1,4,40*,-5
Fc1cccc(F)c1/C=N/N1CCOCC1,2,7.9*,0,-4
CCCCN(C=O)c1c(CC)nc2c(OCC(=O)c3ccc(F)cc3)cccn12,0,7.9*,0,-2
CCNC(=S)N(CCc1c(C)[nH]c2ccc(C)cc12)Cc1cc(OC)c(OC)c(OC)c1,0,-1,0,12
COC(=O)C(=Cc1ccc(-c2ccsc2C(=O)OC)o1)C(=O)OC,0,7.9*,0,-2

# Screens from PubChem.
